Reference: ChEMBL document CHEMBL4513216, “Probing the Open Global Health Chemical Diversity Library for Multistage-Active Starting Points for Next-Generation Antimalarials” (ACS Infect Dis, 2020)
In all, about 69,000 compounds went through this assay and about 8,600 (12%) showed an effect of 50% or more. Many of the other results were omitted from the sample, so strong results are more common in it than they were.

These molecules were tested on Plasmodium berghei (assay: Screen against P. berghei liver stage (PbLuc), transformed with Luciferase, at 10uM). Details: tested at 10 uM.
Type: functional, HepG2

Q: With `COc1ccc(CNC(=O)Nc2cccnc2N2CCCC2)cc1OC` as the molecule, how does the INHIBITION read?
A: 31.2%

Q: `Cc1ccsc1C(=O)N1CC[C@H]2CO[C@H](CN(C)C)[C@H]2C1` was tested. Which INHIBITION did it give?
A: -47.5%

Q: `Brc1cccc(-c2noc(C3COCCO3)n2)c1` (stereo not drawn) was tested. Which INHIBITION did it give?
A: -99.3%

Q: How did the INHIBITION turn out when `O=C1CN(C(=O)c2cc3ccc(Br)cc3[nH]2)CCN1` was run?
A: -56.7%

Q: Which INHIBITION does the source give for `Cc1cc(=O)n(CCNS(=O)(=O)c2ccc(F)c(Cl)c2)cn1` here?
A: 29.7%

Q: For `COc1ccc2nc(CNC(=O)c3cc(C(C)C)on3)[nH]c2c1`, which INHIBITION is on record?
A: 27.5%

Q: With `N#Cc1cccc(N2CCC(CO)(CCc3ccccc3)CC2)n1` as the molecule, how does the INHIBITION read?
A: 51.7%

Q: For `O=C(NCCc1nccs1)c1n[nH]c2c1CCC2`, which INHIBITION is on record?
A: -147%

Q: With `CCCc1n[nH]c(C2CN(Cc3nnc(C4CC4)o3)CCO2)n1` (stereo not drawn) as the molecule, how does the INHIBITION read?
A: 52%

Q: How did the INHIBITION turn out when `CCN(CC)C(=O)c1ccc(Cl)c(NC(=O)c2cnc(C)cn2)c1` was run?
A: 51.2%

Q: With `N#CC1(C(=O)N2C[C@@H]3CC[C@H]2CN(Cc2ccncc2)C3)CCOCC1` as the molecule, how does the INHIBITION read?
A: 26.5%

Q: Which INHIBITION does the source give for `Cc1nc(CN2CCN(S(=O)(=O)N3CCOCC3)CC2)oc1C` here?
A: 31.2%

Q: Which INHIBITION does the source give for `O=C(NC1CCC1)c1c2c(N3CCCC3)ncnc2n2ccccc12` here?
A: 46.2%

Q: How did the INHIBITION turn out when `O=C(C1CCOCC1)N1C[C@@H]2OCCN(CCN3CCCC3)[C@@H]2C1` was run?
A: 46.7%

Q: With `c1cnnc(N2CCCC(NCc3cn4ccccc4n3)C2)c1` (stereo not drawn) as the molecule, how does the INHIBITION read?
A: 27.9%

Q: Which INHIBITION does the source give for `CNC(=O)CCS(=O)(=O)Cc1coc(-c2ccc(F)cc2)n1` here?
A: 7.43%

Q: For `CC(C)COc1cncc(NCc2nnc3ccccn23)n1`, which INHIBITION is on record?
A: 64.3%

Q: Which INHIBITION does the source give for `Cc1nc(C)c(C(=O)N2CCc3nc4c(C)csc4c(=O)n3CC2)s1` here?
A: 39.7%

Q: How did the INHIBITION turn out when `Cc1nc(CN2CCN(C(C)c3nc(C4CC4)no3)CC2)oc1C` (stereo not drawn) was run?
A: 4.75%

Q: For `CCN1CCC(N2CCN(c3cc(-c4nc(C)no4)ccn3)CC2)CC1`, which INHIBITION is on record?
A: 33.8%

Q: Which INHIBITION does the source give for `COCCc1noc(CN2CCCC(Cn3cncn3)C2)n1` (stereo not drawn) here?
A: -0.96%

Q: `Cc1ncsc1C(=O)N(C)Cc1cccnc1` was tested. Which INHIBITION did it give?
A: -4.865%

Q: For `Cc1cc(C2CCCCN2C(=O)c2ccsc2)nc2nccn12` (stereo not drawn), which INHIBITION is on record?
A: 71.3%

Q: How did the INHIBITION turn out when `CN(C)CCn1c2c(ccc1=O)CCN(Cc1ccncc1)CC2` was run?
A: -7.24%

Q: Which INHIBITION does the source give for `Cn1nc(C(=O)NCCc2ccc(OC3CCCC3)cc2)ccc1=O` here?
A: 35.5%

Q: With `Cn1cncc1C(=O)N1C[C@@H]2CCN(c3cnccn3)C[C@@H]2C1` as the molecule, how does the INHIBITION read?
A: 56.6%

Q: `CSC1(CNC(=O)c2cccc(-n3cccn3)c2)CCOCC1` was tested. Which INHIBITION did it give?
A: -46.4%

Q: For `O=S(=O)(Nc1c(F)cccc1N1CCCC1)c1cncc(F)c1`, which INHIBITION is on record?
A: 27.6%

Q: Which INHIBITION does the source give for `CCc1ccc(CNC(=O)Nc2cc(C)on2)s1` here?
A: 39.7%

Q: With `O=C(NCC(=O)N1CCCCC1)c1sccc1C1CC1` as the molecule, how does the INHIBITION read?
A: 17.2%

Q: With `CCC(=O)NCCNC(=O)c1nn(C)c(C)c1Cl` as the molecule, how does the INHIBITION read?
A: -23%

Q: With `Cc1ccc(CN2CCN(c3ncnc4[nH]cnc34)CC2CCO)cc1` (stereo not drawn) as the molecule, how does the INHIBITION read?
A: 20%

Q: `Cc1nc(-c2ccc(S(=O)(=O)N3CCSCC3)cc2)co1` was tested. Which INHIBITION did it give?
A: 49.4%

Q: How did the INHIBITION turn out when `COc1c(CNC(C)c2sc(C)nc2C)c(C(C)C)nn1C` (stereo not drawn) was run?
A: 33.7%

Q: How did the INHIBITION turn out when `COCCN1CCC(CNC(=O)Nc2ccc(-c3ccccc3)cc2)C1` (stereo not drawn) was run?
A: 42.5%

Q: `CCc1nnc(CN(CC)C(=O)C2CC(=O)N(Cc3cccnc3)C2)o1` (stereo not drawn) was tested. Which INHIBITION did it give?
A: 23.5%

Q: For `Cc1cnn(CCNCc2nc(-c3ccsc3)oc2C)c1`, which INHIBITION is on record?
A: 47.4%

Q: For `NC(=O)c1cc(NC(=O)N2CCCCCC2)ccc1F`, which INHIBITION is on record?
A: -7.9%

Q: With `c1cnnc(N2CCCC2CNCc2nc(-c3ccco3)no2)c1` (stereo not drawn) as the molecule, how does the INHIBITION read?
A: 30.42%

Q: How did the INHIBITION turn out when `CCN1CC(COC(=O)c2cc(C)nn2CC)CC1=O` (stereo not drawn) was run?
A: 50.4%

Q: With `CC[C@H]1CN(C(=O)c2cccc(-n3cnnc3)n2)CC[C@@]1(C)O` as the molecule, how does the INHIBITION read?
A: -0.71%

Q: `CN1CCN(Cc2ccccc2CNC(=O)c2cc(Br)ccc2F)CC1` was tested. Which INHIBITION did it give?
A: 59.3%

Q: For `Fc1cc(F)cc(CN2CCC(c3cc4ncccc4cn3)CC2)c1`, which INHIBITION is on record?
A: 32.3%

Q: `Cc1cc2nc(C(C)C)cc(N3CCC(Oc4ncccn4)CC3)n2n1` was tested. Which INHIBITION did it give?
A: -17.1%

Q: Which INHIBITION does the source give for `COc1ccc(Cn2nnnc2SCC2CCCN(C)C2)cc1` (stereo not drawn) here?
A: 40.5%

Q: How did the INHIBITION turn out when `CC(=O)N1CCOC2(CCCN(Cc3ccc(Cl)c(C(F)(F)F)c3)C2)C1` (stereo not drawn) was run?
A: 30.3%

Q: `COc1ccc(C(=O)N2CCCS2(=O)=O)cc1` was tested. Which INHIBITION did it give?
A: -11.4%

Q: Which INHIBITION does the source give for `O=C(c1ccc(Cl)cc1)N1CCC2(C1)C(=O)Nc1ccccc12` (stereo not drawn) here?
A: -18.8%

Q: Which INHIBITION does the source give for `CCn1nnc2c1C(COC)CN(Cc1ccsc1)C2` (stereo not drawn) here?
A: 21%

Q: For `Cc1cc(C(F)(F)F)nn1CCCNC(=O)C1CCCC1`, which INHIBITION is on record?
A: 43.2%

Q: Which INHIBITION does the source give for `Cc1nc(C2CCCN2Cc2cc(Cl)c3c(c2)OCO3)no1` (stereo not drawn) here?
A: 44.3%

Q: How did the INHIBITION turn out when `CCOc1ccccc1C(=O)Oc1cc(=O)n2cccc(C)c2n1` was run?
A: 4.35%

Q: How did the INHIBITION turn out when `Cc1cc(CN2CC[C@H]3C[C@@H](C)O[C@@H]3C2)no1` was run?
A: 50.9%

Q: How did the INHIBITION turn out when `CC(Cn1cccn1)NCc1ccc(OCc2ccncc2)cc1` (stereo not drawn) was run?
A: 56.4%

Q: For `Cc1ccc(C(C)NC(=O)N2CCCN(CC(F)F)CC2)s1` (stereo not drawn), which INHIBITION is on record?
A: 60.9%

Q: How did the INHIBITION turn out when `CCc1nc(C)c(C(=O)NCCNc2cnccn2)s1` was run?
A: 4.88%

Q: How did the INHIBITION turn out when `COc1ccc(C(=O)N2CCC(Nc3cccnn3)CC2)c(F)c1` was run?
A: -32%

Q: Which INHIBITION does the source give for `Cc1cc(C)n(CC(C)Nc2ncnc3c2CCNC3)n1` (stereo not drawn) here?
A: 29.4%
